# High-throughput results from PubChem.
# PAFAH1B2 FP inh = blocks human PAF acetylhydrolase 1b catalytic subunit 2; P68402; recombinant PAFAH1B2, FP-rhodamine activity probe, fluorescence polarization; inhibition, % at 3.39 µM; actives 1.2% (n = 340,000); AID 492953;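 active = inhibition above the mean of all tested compounds plus 3 SD, cut at about 24% in these data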
# PAFAH2 inh = inhibitors of human PAFAH2. actives 0.99% (n = 340,000). inhibition, % at 3.39 µM. recombinant PAFAH2, FP-rhodamine activity probe, fluorescence polarization;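 active = inhibition above the mean over all tested compounds plus 3 SD, cut at about 30% in these data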;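 note: inhibitors block probe labeling of enzyme so polarization drops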
# ZTA DNA inh = blocks Epstein-Barr virus ZTA, an EBNA-1 counter-screen; P03206; ZTA-DNA binding, fluorescence polarization; inhibition, % at 11 µM; actives 0.15% (n = 320,000); AID 2234; in the data active = inhibition above about 33%
# Target sequence (P03206 whole entry, looked up): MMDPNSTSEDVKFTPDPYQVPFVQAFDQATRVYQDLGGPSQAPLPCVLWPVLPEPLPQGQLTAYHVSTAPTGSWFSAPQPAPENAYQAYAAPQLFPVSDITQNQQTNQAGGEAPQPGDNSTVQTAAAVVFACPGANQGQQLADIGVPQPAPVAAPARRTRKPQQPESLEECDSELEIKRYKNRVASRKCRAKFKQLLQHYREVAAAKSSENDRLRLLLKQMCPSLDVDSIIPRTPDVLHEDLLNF
# EBNA-1 inh = blocks EBNA-1 binding to DNA; EBNA-1 DNA binding, fluorescence polarization; inhibition, % at 14.8 µM; actives 0.34% (n = 300,000); AID 1950; in the data active = inhibition above about 28%
# rCAG RNA binder = r(CAG) repeat RNA binding; TO-PRO-1 dye displacement fluorescence; actives 1.3% (n = 370,000); inhibition, % at 3 µM;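 active = inhibition above the plate cutoff, the mean of all test compounds on that plate plus 3 SD, cut at about 35% in these data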;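 note: higher means more dye released from RNA so lower well fluorescence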
# PAFAH1B3 FP inh = inhibitors of human PAFAH1B3; Q15102; recombinant PAFAH1B3, FP-rhodamine probe, fluorescence polarization; inhibition, % at 3.39 µM; actives 0.28% (n = 340,000);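 active = inhibition above the screen-wide average of all tested compounds plus 3 SD, cut at about 25% in these data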
# Target sequence (Q15102 whole entry, looked up): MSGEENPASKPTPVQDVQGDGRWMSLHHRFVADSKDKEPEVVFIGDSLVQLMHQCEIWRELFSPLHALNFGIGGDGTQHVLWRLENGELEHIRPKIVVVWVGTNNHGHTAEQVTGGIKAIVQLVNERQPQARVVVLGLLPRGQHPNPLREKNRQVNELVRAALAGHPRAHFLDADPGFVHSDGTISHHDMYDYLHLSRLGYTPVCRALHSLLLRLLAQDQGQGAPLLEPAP
# ZTA inh confirm = EBV ZTA DNA binding inhibition, confirmation. actives 30% (n = 320). AID 2361. Zta-ZRE DNA binding, fluorescence polarization. inhibition, % at 11.1 µM. shares compounds with ZTA DNA inh;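 active = mean inhibition across triplicate runs above the hit threshold derived for the original primary screen, cut at about 33% in these data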
# EBNA1 counter = counter-screen for ZTA inhibitors: EBNA-1 DNA binding inhibition; shares compounds with ZTA DNA inh; fluorescence polarization; inhibition, % at 14.8 µM; 320 tested, under 10 active; call rule not given here
# PAFAH2 confirm = confirmation of human PAFAH2 inhibitors. shares compounds with PAFAH2 inh. recombinant PAFAH2, FP-rhodamine activity probe, fluorescence polarization. inhibition, % at 3.39 µM. actives 65% (n = 2,300). AID 493030;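 active = mean inhibition over three repeats above a set limit taken from the earlier primary screen, cut at about 30% in these data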;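 note: inhibitor blocks binding of rhodamine activity probe so polarization falls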
# rCAG bind conf = r(CAG) RNA repeat binding, confirmation; shares compounds with rCAG RNA binder; TO-PRO-1 dye displacement fluorescence; inhibition, % at 3 µM; actives 70% (n = 4,300);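 active = inhibition above a per-plate cutoff, the mean inhibition of sample wells plus 3 SD, cut at about 35% in these data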;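 note: loss of TO-PRO-1 fluorescence as compound displaces dye from 1x1 AA loop RNA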
# dCAG dye counter = counter-screen for rCAG RNA binders: DNA CAG dye complex inhibitors | shares compounds with rCAG RNA binder | d(CAG) DNA oligo TO-PRO-1 dye displacement, fluorescence | inhibition, % at 3 µM | actives 94% (n = 4,300) | AID 652068;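 active = inhibition above its plate's cutoff, the mean test-well inhibition plus 3 SD, cut at about 4.8% in these data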;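 note: hits displace the dye from DNA and so lower well fluorescence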
# Hits are given with their value; 0 = inactive; - = not tested or not shown. Most compounds without a hit are left out; they make up all but 2.9% or so of the library.
SMILES,PAFAH1B2 FP inh,PAFAH2 inh,ZTA DNA inh,EBNA-1 inh,rCAG RNA binder,PAFAH1B3 FP inh,PAFAH2 confirm,others
O=C(CSc1nnc(COc2ccc(Cl)cc2Cl)o1)Nc1ccccn1,0,0,0,0,0,0,-,
Nc1cc(C(=O)OCC(=O)Nc2cccc(S(=O)(=O)N3CCOCC3)c2)ccc1Cl,0,65,-,-,0,0,58,
O=C(NCc1ccco1)C(=O)NN=Cc1ccccc1O,-,-,-,-,0,-,-,
O=C(CCC1CCCN(C(=O)C2(c3ccccc3)CC2)C1)N1CCN(c2ccccn2)CC1 (stereo unspecified),0,0,0,0,0,0,-,
CC1CCCCC1NC(=O)COC(=O)/C=C/c1ccco1 (stereo unspecified),0,84,0,-,0,0,74,
CC1=NN(C(N)=S)C(=O)C1N=Nc1c(C)cc(C)cc1C (stereo unspecified),0,0,0,0,0,0,-,
CC(C)c1onc(C(=O)NCCc2ccccc2)c1[N+](=O)[O-],0,0,0,0,0,0,-,
COc1cccc(C(=O)COC(=O)c2ccc(NC(C)=O)cc2)c1,0,37.2,0,0,0,0,32.1,
Cc1ccccc1NC(=O)CN1CCN(c2nc(-c3ccccc3)cs2)CC1,-,-,-,-,0,-,-,
O=C(COC(=O)/C=C/c1ccc(Br)o1)NC1CCCCC1,0,77,0,-,0,0,73,
CN1CCN(c2cc(N3CCN(C(=O)c4ccco4)CC3)c3c4c(onc24)-c2ccccc2C3=O)CC1,0,0,0,0,-,0,-,
O=C(COC(=O)c1ccc2c(c1)OCCO2)NCc1ccc(Cl)cc1,-,-,-,-,0,-,-,
Fc1ccccc1-c1nc(NCc2ccco2)c2ccccc2n1,0,0,0,0,0,0,-,
COc1ccc(C(=O)OCC(=O)NCc2ccccc2)c(OC)c1OC,0,57,0,0,0,0,56,
COc1cc(C(=O)OCC(=O)Nc2cccc(S(=O)(=O)N3CCOCC3)c2)ccc1OCC(C)C,0,46,0,0,0,0,44,
O=C(NNC(=O)C1CCCCC1)c1ccco1,0,0,0,0,0,0,-,
Cc1ccc(S(=O)(=O)N2CCOCC2)cc1NC(=O)COC(=O)c1ccc(Cl)s1,0,44,-,-,0,0,32,
COc1cccc(-c2nnc(SCc3cc(C)ccc3C)n2Cc2ccco2)c1,-,-,-,-,0,-,-,
CC1=NN(c2cccc(C(=O)O)c2)C(=O)/C1=C\C=C\c1ccco1,0,48,70,0,56,0,-,ZTA inh confirm=67;EBNA1 counter=0;rCAG bind conf=64;dCAG dye counter=26
COc1cccc(/C=C/C(=O)OCC(=O)Nc2cccc(S(=O)(=O)N3CCCCC3)c2)c1OC,0,39.0,0,0,0,0,54.5,
O=C(COC(=O)c1ccc2c(c1)OCCO2)NCCc1ccccc1,0,46,-,-,0,0,41,
O=C(COC(=O)C1CCCC1)Nc1cccc(Cl)c1Cl,0,32.2,-,-,0,0,0,
Cc1ccc(S(=O)(=O)N2CCOCC2)cc1NC(=O)COC(=O)c1cccc(Cl)c1Cl,0,41,-,-,0,0,0,
CCCN(CC1CC1)C(=O)c1ccc(CNC(=O)c2cccc(Br)c2)cc1,-,-,-,-,0,-,-,
C[N+](C)(C)c1ccc(/C=N/Nc2nc(Cl)c(C#N)c(Cl)c2Cl)cc1,0,0,0,0,0,0,-,
SMILES,PAFAH1B2 FP inh,PAFAH2 inh,ZTA DNA inh,EBNA-1 inh,rCAG RNA binder,PAFAH1B3 FP inh,PAFAH2 confirm,others
COc1ccc(N=C2S/C(=C\c3ccco3)C(=O)N2CC(C)C)cc1,0,0,0,0,0,0,-,
Nc1ccc(C(=O)Oc2ccc([N+](=O)[O-])cc2)cc1,0,31.7,0,0,0,0,0,
COc1cc(C)c2c(c1C=O)Oc1c(c(C)c(O)c3c1C(O)OC3=O)OC2=O (stereo unspecified),0,49,67,0,54,0,0,ZTA inh confirm=63;EBNA1 counter=0;rCAG bind conf=0;dCAG dye counter=7.0
CC(C)[C@H](NC(=O)c1ccccc1)C(=O)OCC(=O)N1CC2(C)CC1CC(C)(C)C2 (stereo partly specified),0,0,0,0,0,0,-,
CSC1=NSC2=NC(=O)/C(=C\c3cccs3)C(=N)N12,0,0,0,0,0,0,-,
OC[C@H]1CC[C@@H]2O[C@H](CCc3ccc(-c4ccc(F)cc4)cc3)[C@H](n3cc(C4CC4)nn3)C[C@@H]2O1,-,-,-,-,0,-,-,
O=C(CN1C(=O)/C(=C/c2ccco2)SC1=S)Nc1ccc(C(=O)O)c(O)c1,0,0,57,0,93,0,-,ZTA inh confirm=0;EBNA1 counter=0;rCAG bind conf=85;dCAG dye counter=53
Cc1ccc(C(=O)OCC(=O)Nc2ccccc2)cc1S(=O)(=O)N1CCCCC1,0,49.9,0,-,0,0,35.7,
NC(=O)COc1c(-c2ccc(Br)o2)oc2ccccc2c1=O,0,31,0,0,-,0,0,
O=C(CCCn1c(SCC(=O)c2ccc(O)c(O)c2)nc2ccccc2c1=O)NCC1CCCO1 (stereo unspecified),0,35,0,0,0,0,0,
CS(=O)(=O)c1ccc(Cl)c(NC(=O)COC(=O)c2ccc(S(=O)(=O)N3CCCC3)cc2)c1,0,0,-,-,0,0,-,
Cc1cccc(-c2cccc3c4c([nH]c23)[C@@H]2C[C@H]3[C@@H](C(=O)N2CC4)[C@H](C)ON3C)c1,-,-,-,-,0,-,-,
COc1ccc(C)cc1NC(=O)COC(=O)c1c(C)noc1C,0,46,0,0,0,0,0,
Cc1sc2nc(-c3ccccc3)oc(=O)c2c1C,0,81.3,0,0,0,0,65.3,
Cc1ccc(CONS(=O)(=O)c2cc(C)ccc2C)cc1,0,0,0,-,0,0,-,
Cc1nc(NC(=O)COC(=O)c2ccc(CO)cc2)c(Cl)cc1Cl,0,44.2,-,-,0,0,0,
O=C(CCCN1C(=O)/C(=C\c2ccco2)SC1=S)Nc1ccc(O)cc1C(=O)O,0,39,53,0,90,0,-,ZTA inh confirm=0;EBNA1 counter=0;rCAG bind conf=78;dCAG dye counter=43
Cc1ccc(C(=O)ONc2ccc(N=O)cc2)cc1,0,57,0,0,0,0,52,
Cc1ccc(N=C2NC(=O)CS2)cc1,0,0,0,0,0,0,-,
O=C(O)CCC(=O)Nc1sc2c(c1C(=O)Nc1ccccc1)CCCCC2,0,0,0,0,0,0,-,
